# PubChem BioAssay
# Calls of active or inactive are those of the source. How the calls were made is not given here.
# Target: Pantothenate synthetase (Mycobacterium tuberculosis (strain ATCC 25618 / H37Rv)) (UniProt P9WIL5)
# Test: Recombinant Mtb pantothenate synthetase (PanC) inhibitors, coupled enzyme, confirmatory (AID 375);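 further: 0% = full reaction with vehicle and 100% = no enzyme background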
# Conditions: coupled enzyme assay; at 10 µM, stronger effect = higher value
# Chain of Pantothenate synthetase (Mycobacterium tuberculosis (strain ATCC 25618 / H37Rv)) (P9WIL5 whole entry, looked up): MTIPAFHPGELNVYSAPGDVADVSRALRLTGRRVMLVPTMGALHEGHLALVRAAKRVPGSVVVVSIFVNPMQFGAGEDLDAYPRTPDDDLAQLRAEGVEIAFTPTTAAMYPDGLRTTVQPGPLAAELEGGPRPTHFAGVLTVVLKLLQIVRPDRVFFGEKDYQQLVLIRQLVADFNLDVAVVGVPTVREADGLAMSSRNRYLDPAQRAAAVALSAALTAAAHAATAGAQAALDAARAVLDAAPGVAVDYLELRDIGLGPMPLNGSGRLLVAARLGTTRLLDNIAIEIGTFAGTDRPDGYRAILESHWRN
row,Compound,inhibition
1,CC(=O)Nc1ccc(NC(=O)C(C)Oc2ccccc2F)cc1 (stereo not given),0% (inactive)
2,COc1ccc(CC(=O)Nc2ccc(OC)c(NC(=O)c3ccco3)c2)cc1,7% (inactive)
3,O=C(Nc1cccc2ccccc12)c1cnccn1,0% (inactive)
4,CC(C)(Oc1ccc(CCNC(=O)c2ccc(Cl)cc2)cc1)C(=O)O,0% (inactive)
5,Cc1nc(C)c(C(=O)C2=C(O)C(=O)N(CCCn3ccnc3)C2c2ccccc2)s1 (stereo not given),1% (inactive)
6,CN(C)C(=O)Oc1ccc[n+](C)c1,4% (inactive)
7,CCOC(OCC)P(=O)(C(C)C)C(C)C,0% (inactive)
8,CCOC(=O)N1CCN(C(=O)c2ccc3nc4cc(Cl)ccc4c(=O)n3c2)CC1,8% (inactive)
9,Cc1ccc(-c2ccc(=O)n(CCC(=O)NCCN3CCCCC3C)n2)cc1 (stereo not given),0% (inactive)
10,Cc1nc2ccccc2c2oc(C(=O)NCCN3CCCCC3C)cc12 (stereo not given),0% (inactive)
11,Cc1ccc(-c2nc(CS(=O)CC(=O)NCCN(CC(C)C)CC(C)C)c(C)o2)cc1 (stereo not given),4% (inactive)
12,COc1cc2c(cc1NC(=O)CN1CCN(S(=O)(=O)c3ccc(F)cc3)CC1)oc1ccccc12,0% (inactive)
13,CS(=O)(=O)c1ccc2nc(NC(=O)C3C4C=CC(C4)C3C(=O)O)sc2c1 (stereo not given),1% (inactive)
14,CC1(C)C2CCC1(CS(=O)(=O)NCc1ccc(C(=O)O)cc1)C(=O)C2 (stereo not given),0% (inactive)
15,COc1cc2c(=O)nc3n(c2cc1OC)C(c1ccccc1)N=C(N)N3 (stereo not given),0% (inactive)
16,Cc1ccccc1CSc1nnc(C)c(=O)[nH]1,0% (inactive)
17,O=C(O)[C@@H]1CCCN1c1ncnc2sc3c(c12)CCC3,6% (inactive)
18,CCOc1cc(C(=O)N(C)Cc2cc3cc(OC)ccc3[nH]c2=O)cc(OCC)c1OCC,0% (inactive)
19,Cc1ccc(N=C2NC(=O)CS2)c(C)c1,0% (inactive)
20,Cc1noc(/C=C/N(C)C)c1S(=O)(=O)N1CCCC(C(=O)NCCC2=CCCCC2)C1 (stereo not given),0% (inactive)

row,Compound,inhibition
1,Cc1ccccc1C1CC(c2ccccc2)Nc2ncnn21 (stereo not given),12% (inactive)
2,COc1cc(NC(=O)Nc2cccc(Cl)c2)c(OC)cc1NC(=O)CN1CCCCC1,2% (inactive)
3,Cn1nc(-c2ccc(C(=O)N3CCN(c4ccccc4)CC3)cc2)c2ccccc2c1=O,0% (inactive)
4,CCOC(=O)C1=C(C)N=c2s/c(=C\c3cccn3C)c(=O)n2C1c1cccc(OC)c1OC (stereo not given),0% (inactive)
5,CCCC(=O)N1c2ccccc2NC2=C(C(=O)CCC2)C1c1ccc(F)cc1 (stereo not given),5% (inactive)
6,CCC(Sc1ccc(C(=O)O)cc1)C(=O)O (stereo not given),2% (inactive)
7,COc1cccc(C2CC(=O)Nc3cc4c(cc32)OCCO4)c1OC(C)C (stereo not given),1% (inactive)
8,COc1cc(OC)cc(-c2nnc(SCC(=O)Nc3cc(C)on3)o2)c1,2% (inactive)
9,O=C(COc1ccccc1Cl)NCCCN1CCOCC1,0% (inactive)
10,C1CCN=C(Nc2nc3c(s2)CCCC3)CC1,3% (inactive)
11,O=C(c1cccc2c1C(=O)N(Cc1cccnc1)C2)N1CCN(c2ccccc2)CC1,8% (inactive)
12,CC(C)COc1nc2ccccc2nc1C(C#N)C(=O)NC1CCCCC1 (stereo not given),0% (inactive)
13,COC(=O)c1ccc(CNC(=O)CSc2nc3sc(C)c(C)c3c(=O)n2C)o1,0% (inactive)
14,Cc1onc(-c2ccccc2Cl)c1C(=O)N1CCc2ccccc21,0% (inactive)
15,CCn1nnnc1SCC(=O)Nc1nc(-c2cccs2)cs1,0% (inactive)
16,CCOc1ccc(-c2nc(S(=O)(=O)c3ccccc3)c(NCc3cccnc3)o2)cc1,0% (inactive)
17,CCC(NS(=O)(=O)c1ccc(C)cc1)C(=O)N1CCC2(O)CCCCC2C1 (stereo not given),6% (inactive)
18,COc1cc(CNc2ccc(N3CCOCC3)c(C(=O)O)c2)ccc1OCC(N)=O,1% (inactive)
19,CC1=C(C(=O)Nc2ccccc2)C(c2ccco2)C(C#N)=C(SCC(=O)Nc2cccc(C)c2C)N1 (stereo not given),1% (inactive)
20,CCCn1cc(SCC(N)=O)c2ccccc21,0% (inactive)
